Measured values taken from the supplement of paper PMC12645437, “Orthogonal IMiD-Degron Pairs Induce Selective Protein Degradation in Cells” (ACS Chemical Biology, 2025).
Over roughly 8,300 sequences, “log2 fold change of degron read counts, EGFP-low vs EGFP+ sorted cells (limma voom), compound-induced degradation” has its median near -1.1; the highest 2% begin near 3.2. The list comes from a sample in which the highest values are over-represented; it also holds similar and randomly drawn sequences.

T1: CRBN, Q96SW2
T1 chain: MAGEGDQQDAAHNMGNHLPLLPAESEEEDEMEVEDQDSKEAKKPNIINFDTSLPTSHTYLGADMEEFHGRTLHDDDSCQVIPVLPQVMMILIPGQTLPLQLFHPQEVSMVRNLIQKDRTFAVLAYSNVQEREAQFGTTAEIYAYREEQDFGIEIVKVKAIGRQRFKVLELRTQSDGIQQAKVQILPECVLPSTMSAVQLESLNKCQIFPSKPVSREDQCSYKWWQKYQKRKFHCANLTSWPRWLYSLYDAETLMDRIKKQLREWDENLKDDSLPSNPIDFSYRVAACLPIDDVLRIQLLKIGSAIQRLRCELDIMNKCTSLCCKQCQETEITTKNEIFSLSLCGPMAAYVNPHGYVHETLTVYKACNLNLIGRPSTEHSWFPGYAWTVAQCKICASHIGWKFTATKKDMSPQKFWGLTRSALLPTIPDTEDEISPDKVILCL

B1: 46F_47T_49P_50I_52G_53A_54I_55F_67L_, Q9UKT9 (peptide)
chain: FTCPICGAIFTQKGNLLRHIKL
B2: 46F_47F_49D_50I_52G_53A_54L_55F_67L_, Q9UKT9 (peptide)
chain: FFCDICGALFTQKGNLLRHIKL
B3: 46F_47K_49P_50V_52G_53A_54E_55F_67L_, Q9UKT9 (peptide)
chain: FKCPVCGAEFTQKGNLLRHIKL
B4: 46F_47N_49N_50I_52G_53A_54A_55F_67L_, Q9UKT9 (peptide)
chain: FNCNICGAAFTQKGNLLRHIKL
B5: 46L_47S_49P_50I_52G_53F_54H_55C_67L_, Q9UKT9 (peptide)
chain: LSCPICGFHCTQKGNLLRHIKL
B6: 46L_47D_49P_50I_52G_53F_54H_55C_67L_, Q9UKT9 (peptide)
chain: LDCPICGFHCTQKGNLLRHIKL
B7: 46L_47M_49P_50I_52G_53F_54H_55C_67L_, Q9UKT9 (peptide)
chain: LMCPICGFHCTQKGNLLRHIKL
B8: 46L_47F_49P_50I_52G_53F_54H_55C_67L_, Q9UKT9 (peptide)
chain: LFCPICGFHCTQKGNLLRHIKL
B9: 46L_47Y_49P_50I_52G_53F_54H_55C_67L_, Q9UKT9 (peptide)
chain: LYCPICGFHCTQKGNLLRHIKL
B10: 46L_47H_49P_50I_52G_53F_54H_55C_67L_, Q9UKT9 (peptide)
chain: LHCPICGFHCTQKGNLLRHIKL
B11: 46L_47N_49P_50I_52G_53F_54H_55C_67L_, Q9UKT9 (peptide)
chain: LNCPICGFHCTQKGNLLRHIKL
B12: 46L_47W_49P_50I_52G_53F_54H_55C_67L_, Q9UKT9 (peptide)
chain: LWCPICGFHCTQKGNLLRHIKL
B13: 46L_47E_49P_50I_52G_53F_54H_55C_67L_, Q9UKT9 (peptide)
chain: LECPICGFHCTQKGNLLRHIKL
B14: 46L_47Q_49P_50I_52G_53F_54H_55C_67L_, Q9UKT9 (peptide)
chain: LQCPICGFHCTQKGNLLRHIKL
B15: 46L_47T_49P_50I_52G_53F_54H_55C_67L_, Q9UKT9 (peptide)
chain: LTCPICGFHCTQKGNLLRHIKL
B16: 46L_47V_49P_50I_52G_53F_54H_55C_67L_, Q9UKT9 (peptide)
chain: LVCPICGFHCTQKGNLLRHIKL
B17: 46L_47A_49N_50Q_52G_53F_54R_55C_67L_, Q9UKT9 (peptide)
chain: LACNQCGFRCTQKGNLLRHIKL
B18: 46F_47S_49P_50I_52G_53R_54L_55F_67L_, Q9UKT9 (peptide)
chain: FSCPICGRLFTQKGNLLRHIKL
B19: 46F_47V_49P_50Q_52G_53A_54L_55F_67L_, Q9UKT9 (peptide)
chain: FVCPQCGALFTQKGNLLRHIKL
B20: 46F_47G_49E_50I_52G_53A_54W_55F_67L_, Q9UKT9 (peptide)
chain: FGCEICGAWFTQKGNLLRHIKL
B21: 46F_47L_49P_50Q_52G_53A_54Q_55F_67L_, Q9UKT9 (peptide)
chain: FLCPQCGAQFTQKGNLLRHIKL
B22: 46F_47D_49N_50I_52G_53A_54I_55F_67L_, Q9UKT9 (peptide)
chain: FDCNICGAIFTQKGNLLRHIKL
B23: 46F_47Y_49E_50I_52G_53H_54S_55F_67L_, Q9UKT9 (peptide)
chain: FYCEICGHSFTQKGNLLRHIKL
B24: 46F_47V_49N_50Q_52G_53A_54G_55F_67L_, Q9UKT9 (peptide)
chain: FVCNQCGAGFTQKGNLLRHIKL
B25: 46F_47F_49E_50I_52G_53H_54V_55F_67L_, Q9UKT9 (peptide)
chain: FFCEICGHVFTQKGNLLRHIKL
B26: 46L_47I_49E_50I_52G_53F_54H_55C_67L_, Q9UKT9 (peptide)
chain: LICEICGFHCTQKGNLLRHIKL
B27: 46L_47W_49E_50I_52G_53F_54H_55C_67L_, Q9UKT9 (peptide)
chain: LWCEICGFHCTQKGNLLRHIKL
B28: 46L_47A_49E_50I_52G_53F_54H_55C_67L_, Q9UKT9 (peptide)
chain: LACEICGFHCTQKGNLLRHIKL
B29: 46L_47C_49E_50I_52G_53F_54H_55C_67L_, Q9UKT9 (peptide)
chain: LCCEICGFHCTQKGNLLRHIKL
B30: 46L_47S_49E_50I_52G_53F_54H_55C_67L_, Q9UKT9 (peptide)
chain: LSCEICGFHCTQKGNLLRHIKL
B31: 46L_47Y_49E_50I_52G_53F_54H_55C_67L_, Q9UKT9 (peptide)
chain: LYCEICGFHCTQKGNLLRHIKL

Target: T1, CRBN, Q96SW2
Assay: log2 fold change of degron read counts, EGFP-low vs EGFP+ sorted cells (limma voom), compound-induced degradation; higher = more compound-induced degradation of the degron-EGFP fusion; degrons are variants of IKZF1/3 zinc finger 2; compound dose not given here
Conditions: Jurkat, 18 h
[1] = compound: compound 19 (5-tert-butyl-thalidomide)
[2] = compound: compound 22 (5-morpholino-thalidomide)
[3] = compound: compound 33 (diphenyl IMiD analogue)
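Note: pooled lentiviral library of zinc finger degron-EGFP fusions in mCherry-positive Jurkat cells, FACS-sorted after compound exposure, with degron abundance counted by next-generation sequencing.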

| Sequence | log2 fold change of degron read counts [1] | log2 fold change of degron read counts [2] | log2 fold change of degron read counts [3] | log2 fold change of degron read counts (compound: thalidomide) |
| --- | --- | --- | --- | --- |
| B1 | -0.365 | 1.34 | 2.33 | 2.71 |
| B2 | 2.27 | 1.43 | 0.356 | -1.44 |
| B3 | -1.33 | -1.7 | -2.52 | -0.999 |
| B4 | 1.61 | 0.951 | 0.00357 | -0.128 |
| B5 | 2.37 | 2.02 | 2.39 | 2.28 |
| B6 | 1.47 | 0.38 | 0.522 | 1.41 |
| B7 | 0.0156 | 1.21 | 2.51 | 2.06 |
| B8 | 2.94 | 3.37 | 2.6 | 1.88 |
| B9 | 3.13 | 3.49 | 2.61 | 1.83 |
| B10 | 2.33 | 2.45 | 2.55 | 1.95 |
| B11 | 1.34 | 0.56 | 0.934 | 1.12 |
| B12 | 2.74 | 3.54 | 2.74 | 1.65 |
| B13 | -0.151 | -0.655 | 1.91 | 2.84 |
| B14 | 0.55 | 1.17 | 1.51 | 3.3 |
| B15 | 1.1 | 2.57 | 2.47 | 2.78 |
| B16 | 0.161 | 2 | 1.81 | 2.57 |

| Sequence | log2 fold change of degron read counts [1] | log2 fold change of degron read counts [2] | log2 fold change of degron read counts [3] | log2 fold change of degron read counts (compound: thalidomide) |
| --- | --- | --- | --- | --- |
| B17 | -0.828 | -1.5 | -1.86 | -1.22 |
| B18 | -0.866 | -1.05 | 1.44 | -0.361 |
| B19 | -2.37 | -1.48 | -0.389 | -0.926 |
| B20 | -0.259 | -1.17 | 0.513 | -0.936 |
| B21 | -2.2 | -2.3 | 0.482 | -0.585 |
| B22 | -1.43 | -1.22 | -0.173 | 0.319 |
| B23 | -2.01 | -3.04 | -1.92 | -2.8 |
| B24 | -2.26 | -1.63 | -0.863 | -1.05 |
| B25 | -1.37 | -1.97 | -2.03 | -1.87 |
| B26 | -0.287 | 0.622 | 1.12 | 1.6 |
| B27 | 2.73 | 3.48 | 2.33 | 1.12 |
| B28 | 1.51 | 0.415 | 0.86 | -0.0575 |
| B29 | 0.332 | -0.174 | 1.51 | 0.845 |
| B30 | 0.928 | 0.357 | 0.553 | 0.222 |
| B31 | 3.13 | 3.42 | 2.8 | 1.66 |
